The values below come from publication PMC7862700, “An all-to-all approach to the identification of sequence-specific readers for epigenetic DNA modifications on cytosine”.

What all share (assay): DAPPL (digital affinity profiling via proximity ligation, sequencing); 10 mM Tris-HCl pH 7.5, 50 mM NaCl, 1 mM DTT, 4% glycerol, room temperature, 30 min; GST-TFs on glutathione beads, 16-mer random dsDNA library, 0.1% formaldehyde crosslink after washing; high values mean tight binding
Holding throughout (conditions): protein: recombinant; tags: N-terminal GST; dsDNA, one strand shown

Experiment [1] concerns the target T1, FLI1 (Homo sapiens, UniProt Q01543 1-452).
T1 sequence: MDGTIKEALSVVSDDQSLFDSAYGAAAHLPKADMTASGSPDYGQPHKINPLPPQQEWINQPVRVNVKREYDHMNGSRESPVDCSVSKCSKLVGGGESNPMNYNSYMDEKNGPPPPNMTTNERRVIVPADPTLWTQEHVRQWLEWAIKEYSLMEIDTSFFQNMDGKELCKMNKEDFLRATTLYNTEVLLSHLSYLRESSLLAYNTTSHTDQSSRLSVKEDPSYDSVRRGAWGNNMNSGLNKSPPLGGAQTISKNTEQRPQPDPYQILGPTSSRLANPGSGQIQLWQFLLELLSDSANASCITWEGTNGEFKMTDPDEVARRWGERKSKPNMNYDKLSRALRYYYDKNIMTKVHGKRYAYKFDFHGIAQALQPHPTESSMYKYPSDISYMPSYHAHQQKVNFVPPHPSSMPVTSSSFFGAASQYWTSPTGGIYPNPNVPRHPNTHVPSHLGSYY
The essentials: (§1)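 Binding signal is given per hexamer as its read frequency for a factor divided by its frequency in the tag-only sample. GST-fused human transcription factors were expressed in yeast, captured on glutathione beads, barcoded with DNA and pooled with that sample, then incubated with 200 nmole of a 16-mer random double-stranded DNA library in Tris/NaCl/DTT/glycerol buffer for 30 min at room temperature. The pools were then washed, crosslinked, proximity-ligated, amplified by PCR and sequenced on an Illumina NextSeq500.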

For experiment [2], the target named is T2, ELK1 (Homo sapiens, UniProt P19419 1-428).
T2 sequence: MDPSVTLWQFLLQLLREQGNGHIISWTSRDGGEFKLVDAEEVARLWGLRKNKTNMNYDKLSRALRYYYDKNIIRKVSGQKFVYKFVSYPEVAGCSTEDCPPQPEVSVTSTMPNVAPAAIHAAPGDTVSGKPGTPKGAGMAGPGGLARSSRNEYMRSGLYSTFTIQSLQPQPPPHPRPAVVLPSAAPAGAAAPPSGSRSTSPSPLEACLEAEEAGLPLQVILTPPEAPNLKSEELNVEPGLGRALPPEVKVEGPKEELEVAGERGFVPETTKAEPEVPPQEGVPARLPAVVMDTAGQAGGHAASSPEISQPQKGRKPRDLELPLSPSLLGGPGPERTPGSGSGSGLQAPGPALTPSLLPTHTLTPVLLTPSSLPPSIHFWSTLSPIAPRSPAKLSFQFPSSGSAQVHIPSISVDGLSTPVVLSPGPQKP
The essentials: as §1

The target in experiment [3] is T3, GABPA (Homo sapiens, UniProt Q06546 1-454).
T3 sequence: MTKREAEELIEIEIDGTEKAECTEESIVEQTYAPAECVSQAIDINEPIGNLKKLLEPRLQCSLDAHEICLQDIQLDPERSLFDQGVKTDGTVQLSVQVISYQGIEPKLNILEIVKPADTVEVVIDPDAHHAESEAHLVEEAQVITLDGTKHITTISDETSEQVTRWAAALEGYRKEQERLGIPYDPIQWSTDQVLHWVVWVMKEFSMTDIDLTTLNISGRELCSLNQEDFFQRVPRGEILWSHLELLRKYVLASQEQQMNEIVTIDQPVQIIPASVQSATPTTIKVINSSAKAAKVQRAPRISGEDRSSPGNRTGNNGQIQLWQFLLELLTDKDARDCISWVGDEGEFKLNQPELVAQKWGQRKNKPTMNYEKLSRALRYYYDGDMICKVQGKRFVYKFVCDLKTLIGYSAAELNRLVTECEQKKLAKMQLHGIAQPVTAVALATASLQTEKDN
An outline of the steps:
as §1

The target in experiment [4] is T4, ERG (Homo sapiens, UniProt P11308 1-479).
T4 sequence: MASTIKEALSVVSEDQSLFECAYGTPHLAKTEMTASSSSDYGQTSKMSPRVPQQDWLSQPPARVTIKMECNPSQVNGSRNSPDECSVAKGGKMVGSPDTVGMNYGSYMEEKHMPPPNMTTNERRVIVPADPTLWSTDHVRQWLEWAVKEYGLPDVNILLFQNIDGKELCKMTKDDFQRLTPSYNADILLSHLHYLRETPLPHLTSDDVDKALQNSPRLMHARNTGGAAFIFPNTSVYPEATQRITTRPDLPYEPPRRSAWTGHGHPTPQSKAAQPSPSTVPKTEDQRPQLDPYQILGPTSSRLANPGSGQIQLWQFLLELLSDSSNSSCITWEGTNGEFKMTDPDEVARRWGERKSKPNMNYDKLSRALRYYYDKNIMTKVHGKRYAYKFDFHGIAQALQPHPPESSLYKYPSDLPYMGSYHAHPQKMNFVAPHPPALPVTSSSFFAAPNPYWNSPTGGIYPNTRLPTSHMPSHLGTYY
The essentials:
as §1

Experiment [5] concerns the target ELF1 (Homo sapiens, UniProt P32519 1-619). An outline of the steps: as §1
The target in experiment [6] is T5, EHF (Homo sapiens, UniProt Q9NZC4 1-300).
T5 sequence: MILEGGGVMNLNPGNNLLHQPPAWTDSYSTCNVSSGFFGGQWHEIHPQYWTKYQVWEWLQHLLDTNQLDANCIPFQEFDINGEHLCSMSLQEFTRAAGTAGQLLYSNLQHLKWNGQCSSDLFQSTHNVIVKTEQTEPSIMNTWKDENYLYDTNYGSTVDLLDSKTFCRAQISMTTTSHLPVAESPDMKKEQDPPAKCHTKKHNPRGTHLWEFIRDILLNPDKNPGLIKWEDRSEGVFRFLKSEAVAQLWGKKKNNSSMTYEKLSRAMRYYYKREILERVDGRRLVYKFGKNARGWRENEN
An outline of the steps: as §1

Experiment [7] has as its target SPI1 (Homo sapiens, UniProt P17947 1-270). An outline of the steps:
as §1

Experiment [8] has as its target SPIB (Homo sapiens, UniProt Q01892 1-262). The essentials: as §1
The target in experiment [9] is T6, ELK3 (Homo sapiens, UniProt P41970 1-407).
T6 sequence: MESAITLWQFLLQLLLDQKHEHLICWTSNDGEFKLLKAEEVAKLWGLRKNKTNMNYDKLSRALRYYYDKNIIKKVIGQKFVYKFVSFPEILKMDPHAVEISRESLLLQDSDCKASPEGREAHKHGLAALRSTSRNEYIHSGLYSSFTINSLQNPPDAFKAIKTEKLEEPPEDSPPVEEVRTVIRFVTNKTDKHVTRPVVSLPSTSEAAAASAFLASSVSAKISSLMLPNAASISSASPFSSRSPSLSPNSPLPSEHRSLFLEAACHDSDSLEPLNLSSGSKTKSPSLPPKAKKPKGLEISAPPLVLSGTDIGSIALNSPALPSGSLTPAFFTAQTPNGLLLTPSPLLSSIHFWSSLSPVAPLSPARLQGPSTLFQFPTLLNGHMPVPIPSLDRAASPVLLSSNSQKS
The essentials: as §1

The target of experiment [10] is T7, FEV (Homo sapiens, UniProt Q99581 1-238).
T7 sequence: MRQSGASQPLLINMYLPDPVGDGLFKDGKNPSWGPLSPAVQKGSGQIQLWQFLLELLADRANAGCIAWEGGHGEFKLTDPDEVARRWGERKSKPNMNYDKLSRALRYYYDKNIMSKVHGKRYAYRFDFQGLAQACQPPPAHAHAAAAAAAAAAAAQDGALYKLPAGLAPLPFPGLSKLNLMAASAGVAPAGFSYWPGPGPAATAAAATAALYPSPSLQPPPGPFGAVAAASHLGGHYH
An outline of the steps: as §1

The target of experiment [11] is ETV5 (Homo sapiens, UniProt P41161 1-510). The essentials: as §1
Chain of ETV5 (P41161 whole entry): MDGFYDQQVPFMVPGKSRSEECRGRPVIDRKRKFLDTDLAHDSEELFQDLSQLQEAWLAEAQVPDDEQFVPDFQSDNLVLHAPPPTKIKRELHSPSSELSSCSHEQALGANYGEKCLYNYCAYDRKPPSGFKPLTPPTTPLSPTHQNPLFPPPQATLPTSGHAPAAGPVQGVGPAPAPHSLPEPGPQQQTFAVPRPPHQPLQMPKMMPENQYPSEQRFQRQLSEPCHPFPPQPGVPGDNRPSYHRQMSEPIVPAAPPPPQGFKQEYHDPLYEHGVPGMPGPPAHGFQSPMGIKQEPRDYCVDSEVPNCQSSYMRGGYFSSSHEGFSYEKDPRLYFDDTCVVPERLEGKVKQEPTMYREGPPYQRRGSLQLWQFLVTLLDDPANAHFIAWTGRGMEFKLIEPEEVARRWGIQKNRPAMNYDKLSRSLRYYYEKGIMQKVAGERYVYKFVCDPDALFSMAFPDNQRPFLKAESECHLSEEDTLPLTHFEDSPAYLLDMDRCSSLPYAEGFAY
In experiment [12] the target is T8, SPIC (Homo sapiens, UniProt Q8N5J4 1-248).
T8 sequence: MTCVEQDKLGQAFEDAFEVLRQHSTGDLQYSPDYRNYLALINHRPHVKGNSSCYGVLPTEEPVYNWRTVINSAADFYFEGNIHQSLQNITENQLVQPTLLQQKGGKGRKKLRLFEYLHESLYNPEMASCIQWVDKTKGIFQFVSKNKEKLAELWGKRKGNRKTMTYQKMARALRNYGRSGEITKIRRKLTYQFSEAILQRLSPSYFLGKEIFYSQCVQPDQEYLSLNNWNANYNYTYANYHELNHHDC
The essentials: as §1

Experiment [13] has as its target ELF4 (Homo sapiens, UniProt Q99607 1-663). An outline of the steps:
as §1

In experiment [14] the target is T9, ELK4 (Homo sapiens, UniProt P28324-2 1-405).
T9 sequence: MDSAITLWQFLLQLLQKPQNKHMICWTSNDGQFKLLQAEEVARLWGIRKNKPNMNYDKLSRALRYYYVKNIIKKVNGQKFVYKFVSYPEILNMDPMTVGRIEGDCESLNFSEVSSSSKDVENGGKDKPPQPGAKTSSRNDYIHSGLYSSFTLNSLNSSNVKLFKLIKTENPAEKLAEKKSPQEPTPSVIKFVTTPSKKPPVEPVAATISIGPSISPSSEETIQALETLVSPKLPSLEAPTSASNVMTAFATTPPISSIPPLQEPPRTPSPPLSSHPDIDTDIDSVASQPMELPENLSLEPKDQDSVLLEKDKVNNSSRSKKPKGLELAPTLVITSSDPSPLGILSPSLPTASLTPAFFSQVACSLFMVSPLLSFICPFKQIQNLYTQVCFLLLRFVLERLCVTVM
The essentials: as §1

In experiment [15] the target is T10, ETV2 (Homo sapiens, UniProt O00321 1-342).
T10 sequence: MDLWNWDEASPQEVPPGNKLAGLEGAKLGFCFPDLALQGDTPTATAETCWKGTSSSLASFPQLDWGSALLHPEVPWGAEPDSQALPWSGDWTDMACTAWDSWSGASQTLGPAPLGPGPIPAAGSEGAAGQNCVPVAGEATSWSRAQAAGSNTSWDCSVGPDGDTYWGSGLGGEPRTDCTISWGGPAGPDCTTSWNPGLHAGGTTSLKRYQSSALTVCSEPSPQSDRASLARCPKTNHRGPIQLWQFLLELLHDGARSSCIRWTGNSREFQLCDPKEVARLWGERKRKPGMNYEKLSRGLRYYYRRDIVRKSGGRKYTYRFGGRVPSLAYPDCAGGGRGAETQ
The essentials:
as §1

Experiment [16] deals with T11, ELF3 (Homo sapiens, UniProt P78545 1-371).
T11 sequence: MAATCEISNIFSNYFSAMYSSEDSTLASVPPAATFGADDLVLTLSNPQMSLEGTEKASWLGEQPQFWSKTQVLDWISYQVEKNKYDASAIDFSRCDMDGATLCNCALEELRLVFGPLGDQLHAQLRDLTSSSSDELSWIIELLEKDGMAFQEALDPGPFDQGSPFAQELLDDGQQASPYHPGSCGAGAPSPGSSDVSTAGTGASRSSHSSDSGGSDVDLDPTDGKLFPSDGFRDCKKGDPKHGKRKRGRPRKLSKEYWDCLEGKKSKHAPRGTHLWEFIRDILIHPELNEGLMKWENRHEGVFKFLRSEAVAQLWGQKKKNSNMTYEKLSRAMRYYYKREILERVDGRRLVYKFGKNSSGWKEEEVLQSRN
The essentials:
as §1

The target of experiment [17] is CRX (Homo sapiens, UniProt O43186 1-299). An outline of the steps: as §1
Chain of CRX (O43186 whole entry): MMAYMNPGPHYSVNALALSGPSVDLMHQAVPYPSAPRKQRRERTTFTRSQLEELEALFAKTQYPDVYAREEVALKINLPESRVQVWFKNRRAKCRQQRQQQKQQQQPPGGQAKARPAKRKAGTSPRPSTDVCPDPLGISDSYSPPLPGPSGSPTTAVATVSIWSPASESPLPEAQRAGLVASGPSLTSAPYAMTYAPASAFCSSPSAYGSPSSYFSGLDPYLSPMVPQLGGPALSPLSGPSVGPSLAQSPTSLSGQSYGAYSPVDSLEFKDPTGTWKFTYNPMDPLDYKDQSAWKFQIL
Experiment [18] concerns the target ETV1 (Homo sapiens, UniProt P50549 1-477). The essentials:
as §1

Chain of ELF4 (Q99607 whole entry): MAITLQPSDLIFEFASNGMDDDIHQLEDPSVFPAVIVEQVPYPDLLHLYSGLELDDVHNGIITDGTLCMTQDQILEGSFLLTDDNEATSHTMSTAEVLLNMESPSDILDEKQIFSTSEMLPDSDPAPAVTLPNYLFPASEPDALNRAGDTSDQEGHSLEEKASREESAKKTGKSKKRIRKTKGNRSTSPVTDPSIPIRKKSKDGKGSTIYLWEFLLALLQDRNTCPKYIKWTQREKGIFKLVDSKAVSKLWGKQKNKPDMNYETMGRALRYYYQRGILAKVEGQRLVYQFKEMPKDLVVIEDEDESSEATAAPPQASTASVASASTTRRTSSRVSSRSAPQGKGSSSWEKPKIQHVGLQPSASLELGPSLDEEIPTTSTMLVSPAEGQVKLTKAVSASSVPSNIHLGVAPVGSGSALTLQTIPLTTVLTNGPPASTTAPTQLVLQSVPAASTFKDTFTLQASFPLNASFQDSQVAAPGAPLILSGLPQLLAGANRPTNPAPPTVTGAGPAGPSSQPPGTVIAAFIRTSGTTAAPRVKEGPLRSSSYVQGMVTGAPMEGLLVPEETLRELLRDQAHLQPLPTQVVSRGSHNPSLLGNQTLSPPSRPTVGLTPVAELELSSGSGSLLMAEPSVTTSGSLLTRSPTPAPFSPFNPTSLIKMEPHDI
Chain of SPIB (Q01892 whole entry): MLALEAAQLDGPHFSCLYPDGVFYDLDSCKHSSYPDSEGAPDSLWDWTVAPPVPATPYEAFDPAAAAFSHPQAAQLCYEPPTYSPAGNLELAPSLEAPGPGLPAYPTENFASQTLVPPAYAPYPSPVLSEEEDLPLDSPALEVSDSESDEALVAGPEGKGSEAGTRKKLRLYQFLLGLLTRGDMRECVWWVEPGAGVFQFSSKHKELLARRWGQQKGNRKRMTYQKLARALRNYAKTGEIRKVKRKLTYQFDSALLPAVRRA
Chain of ETV1 (P50549 whole entry): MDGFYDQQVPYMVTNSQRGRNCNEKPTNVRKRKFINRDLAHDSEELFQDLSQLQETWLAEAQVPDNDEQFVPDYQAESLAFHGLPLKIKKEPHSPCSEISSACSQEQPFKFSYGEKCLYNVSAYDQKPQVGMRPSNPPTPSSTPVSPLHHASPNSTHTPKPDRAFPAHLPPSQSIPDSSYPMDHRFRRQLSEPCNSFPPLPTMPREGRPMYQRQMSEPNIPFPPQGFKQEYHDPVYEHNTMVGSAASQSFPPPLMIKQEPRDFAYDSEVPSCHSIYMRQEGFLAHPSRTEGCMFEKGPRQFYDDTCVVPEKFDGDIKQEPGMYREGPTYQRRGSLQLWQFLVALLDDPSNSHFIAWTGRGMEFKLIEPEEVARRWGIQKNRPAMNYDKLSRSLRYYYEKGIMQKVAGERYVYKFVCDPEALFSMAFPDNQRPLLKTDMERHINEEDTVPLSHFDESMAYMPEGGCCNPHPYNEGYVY
Chain of ELF1 (P32519 whole entry): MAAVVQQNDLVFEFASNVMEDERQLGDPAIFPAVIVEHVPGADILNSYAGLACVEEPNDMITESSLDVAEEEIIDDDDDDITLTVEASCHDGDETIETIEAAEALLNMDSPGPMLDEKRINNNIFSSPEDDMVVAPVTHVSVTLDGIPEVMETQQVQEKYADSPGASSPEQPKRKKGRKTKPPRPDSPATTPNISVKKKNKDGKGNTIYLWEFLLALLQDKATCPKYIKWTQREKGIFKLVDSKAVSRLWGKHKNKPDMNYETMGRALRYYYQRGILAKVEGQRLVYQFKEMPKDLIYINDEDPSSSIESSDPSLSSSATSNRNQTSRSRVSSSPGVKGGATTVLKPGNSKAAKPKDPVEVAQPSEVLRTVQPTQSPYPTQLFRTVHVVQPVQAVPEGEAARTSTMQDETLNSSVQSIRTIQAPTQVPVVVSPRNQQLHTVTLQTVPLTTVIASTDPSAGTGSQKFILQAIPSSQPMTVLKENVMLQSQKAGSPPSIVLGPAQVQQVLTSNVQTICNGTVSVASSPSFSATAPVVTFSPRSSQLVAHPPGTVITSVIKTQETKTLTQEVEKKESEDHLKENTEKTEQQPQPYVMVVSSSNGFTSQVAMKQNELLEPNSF

For AAGTCA, the binding signal was 1.18 fold enrichment (6-mer frequency, TF over GST control) in experiment [1]; 1.24 fold enrichment (6-mer frequency, TF over GST control) in [2]; 1.15 fold enrichment (6-mer frequency, TF over GST control) in experiment [3]; 1.26 fold enrichment (6-mer frequency, TF over GST control) in [4]; 1.17 fold enrichment (6-mer frequency, TF over GST control) in [5]; 1.15 fold enrichment (6-mer frequency, TF over GST control) in experiment [6]. Also, the binding signal is 1.3 fold enrichment (6-mer frequency, TF over GST control) in [7]; 1.11 fold enrichment (6-mer frequency, TF over GST control) in experiment [8]; 1.28 fold enrichment (6-mer frequency, TF over GST control) in experiment [9]; 1.17 fold enrichment (6-mer frequency, TF over GST control) in [10]; 1.23 fold enrichment (6-mer frequency, TF over GST control) in experiment [11]; 1.1 fold enrichment (6-mer frequency, TF over GST control) in experiment [12]. For the same sequence, the binding signal in [13] was 1.22 fold enrichment (6-mer frequency, TF over GST control); in experiment [14], 1.18 fold enrichment (6-mer frequency, TF over GST control); in experiment [15] it was 1.21 fold enrichment (6-mer frequency, TF over GST control); in [16], 1.21 fold enrichment (6-mer frequency, TF over GST control); in experiment [17], 1.03 fold enrichment (6-mer frequency, TF over GST control); in experiment [18], 1.3 fold enrichment (6-mer frequency, TF over GST control).
